Bioassay records: PubChem BioAssay, several laboratories
Most compounds without a hit are left out; they make up all but 2% or so of the library.
NadD inh – inhibitors of Staphylococcus aureus NadD; purified NadD enzyme, colorimetric absorbance read-out; hit rate 0.78% among 360,000; inhibition, % at 20 µM; in the data active means inhibition above about 26%
ARNT-TACC3 inh – ARNT/TACC3 interaction disruption. hit rate 0.66% among 390,000. inhibition, % at 9.99 µM. AlphaScreen His-ARNT PAS-B/GST-TACC3 binding, luminescence; TACC3 fragment carries E629A point mutation. AID 623870;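 active means mean inhibition of replicates at least 50% and at least half of replicates each reaching 50%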
Neddylation inh – cullin neddylation inhibition; P61081+Q13564; hit rate 0.58% among 360,000; TR-FRET cullin neddylation, biochemical; AID 651699; inhibition, % at 25 µM; in the data active means inhibition above about 36%
HGIII-sPLA2 inh – Blocks human group III sPLA2 activity. Q9NZ20. QFRET BODIPY PC-A2 liposome hydrolysis, fluorescence. inhibition, % at 12.2 µM. hit rate 0.56% among 370,000. AID 743126;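 active means inhibition above mean plus 3 SD of compounds lying within the high and low control bounds, cut at about 19% in these data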
DAGLB inh – diacylglycerol lipase beta (human) inhibition | Q8NCG7 | HEK293T DAGLB membrane lysate, EnzChek fluorogenic substrate | inhibition, % at 5.17 µM | hit rate 0.059% among 340,000 | AID 504411; in the data active means inhibition above about 34%
Target sequence (Q8NCG7 whole entry, looked up): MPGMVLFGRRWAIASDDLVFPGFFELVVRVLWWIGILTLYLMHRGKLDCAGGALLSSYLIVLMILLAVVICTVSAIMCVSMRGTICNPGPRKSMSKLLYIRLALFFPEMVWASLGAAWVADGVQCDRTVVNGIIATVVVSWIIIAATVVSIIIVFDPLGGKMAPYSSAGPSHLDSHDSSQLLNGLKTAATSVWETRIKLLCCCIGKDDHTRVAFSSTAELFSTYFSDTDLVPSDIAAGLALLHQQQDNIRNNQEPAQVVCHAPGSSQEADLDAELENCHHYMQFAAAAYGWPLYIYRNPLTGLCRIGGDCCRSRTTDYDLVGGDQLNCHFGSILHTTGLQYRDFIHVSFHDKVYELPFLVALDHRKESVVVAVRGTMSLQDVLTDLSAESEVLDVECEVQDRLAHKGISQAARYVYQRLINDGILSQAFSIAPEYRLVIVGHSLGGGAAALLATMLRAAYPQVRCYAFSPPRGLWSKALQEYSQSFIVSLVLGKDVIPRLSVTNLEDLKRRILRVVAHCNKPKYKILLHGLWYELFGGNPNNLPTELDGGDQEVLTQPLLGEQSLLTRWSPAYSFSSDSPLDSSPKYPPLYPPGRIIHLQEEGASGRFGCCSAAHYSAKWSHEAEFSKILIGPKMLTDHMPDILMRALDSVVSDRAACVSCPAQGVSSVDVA
sPLA2 confirm – human GIII-sPLA2 inhibition, confirmation | recombinant hGIII-sPLA2, BODIPY PC-A2 QFRET fluorescence | hit rate 34% among 2,000 | inhibition, % at 12.2 µM | shares compounds with HGIII-sPLA2 inh;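 active means mean inhibition across triplicates above the hit cutoff set in the earlier primary screen, cut at about 19% in these data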
535nm interf – optically interferes with 535nm fluorescence in sPLA2 counter-screen; shares compounds with HGIII-sPLA2 inh; BODIPY FL product fluorescence interference, QFRET; inhibition, % at 12.2 µM; hit rate 8.5% among 2,000;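 active means average inhibition above the solvent-only control mean plus 3 SD, cut at about 6% in these data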
535nm interf DR – interferes with 535nm fluorescence in dose response counter-screen. 240 tested, under 10 active. AID 743455. BODIPY FL product fluorescence interference, cell-free. shares compounds with HGIII-sPLA2 inh. IC50, µM;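 active means IC50 at or below 10 µM; inactive means IC50 above 10 µM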
A number is an active result; n = inactive; x = no result given.

SMILES | NadD inh | ARNT-TACC3 inh | Neddylation inh | HGIII-sPLA2 inh | DAGLB inh | sPLA2 confirm | 535nm interf | others
CCOC(=O)c1sc(NC(=S)NC(=O)C2CC2)cc1C | n | n | n | 21.2 | n | n | n
C=CCN=C1NC(c2ccc(F)cc2)C(C(=O)OC)=C(C)N1C (configuration not stated) | x | x | x | 23 | x | n | n
O=C(N/N=C/c1c[nH]c2ccccc12)c1sc2ccccc2c1Cl | n | n | n | n | n | x | x
CCN(CC)CCN1CCn2c3c(c4cc(C)ccc42)CCCC31 (configuration not stated) | n | x | n | 23 | n | n | n
O=C(c1ccccc1O)N1N=C(C(F)(F)F)CC1(O)c1ccc([N+](=O)[O-])cc1 (configuration not stated) | n | n | n | 21 | n | n | n
COc1ccc(S(=O)(=O)N(C)C[C@H]2Oc3c(NC(=O)C4CC4)cccc3C(=O)N([C@@H](C)CO)C[C@H]2C)cc1 | x | n | x | x | x | x | x
CCCCn1c(N)c(N(CCOC)C(=O)c2ccc(F)c(S(=O)(=O)N3CCOCC3)c2)c(=O)[nH]c1=O | n | n | n | 20 | n | n | n
CCCC(=O)Nc1ccc2c(c1)OC[C@@H](C)N(CC1CCCC1)C[C@@H](C)[C@@H](OC)CN(C)C2=O | x | n | x | x | x | x | x
CN(C)C(=O)OCC1COc2ccccc2O1 (configuration not stated) | n | n | n | 21 | n | n | n
N#CC12C(=O)NC(=O)C1(C#N)C21CCCC1 (configuration not stated) | n | n | n | 21.8 | n | n | n
COC(=O)CCn1[nH]c(=O)c2ccccc2c1=O | n | n | n | 24 | n | n | n
COc1ccc(-c2cc(C(=O)OCC(=O)c3c(N)n(C)c(=O)n(C)c3=O)c3ccccc3n2)cc1 | n | n | n | n | n | x | x
Cc1ccc(C(C)NC(=S)NC2CCCCC2)cc1C (configuration not stated) | n | n | n | 20 | n | n | n
Nc1ccc(S(=O)(=O)Nc2ccc(Cl)nn2)cc1 | n | n | n | 22.0 | n | n | n
C#CCOCCOCCOCCNc1nc(N2CCN(C(=O)[C@H](CCCCN)n3cc([C@@H](N)C(C)CC)nn3)CC2)nc(N2CCN(C(=O)[C@H](CCCCN)n3cc([C@@H](N)C(C)CC)nn3)CC2)n1 (some centres not stated) | x | x | x | 20.1 | x | n | n
COc1ccc(NC2CS(=O)(=O)CC2NCc2ccccc2)cc1 (configuration not stated) | n | n | n | 21 | n | n | n
CCCCNC(=O)CN(c1cccc(F)c1)S(C)(=O)=O | n | n | n | n | n | x | x
O=C(Cc1ccncc1)NCC[C@@H]1CC[C@@H](NC(=O)C2CCCC2)[C@H](CO)O1 | x | n | x | x | x | x | x
C[C@H](CO)N1C[C@H](C)[C@H](CN(C)Cc2ccc(C(=O)O)cc2)OCCCC[C@H](C)Oc2ccc(NC(=O)Nc3ccc(C(F)(F)F)cc3)cc2C1=O | x | n | x | x | x | x | x
Nc1ccc(Oc2ccc3nc(-c4ccccc4)c(-c4ccccc4)nc3c2)cc1 | x | n | x | n | n | x | x
C[C@H]1CN([C@@H](C)CO)C(=O)c2cc(C#CCN(C)C)cnc2O[C@H]1CN(C)S(=O)(=O)c1ccccc1 | x | n | x | x | x | x | x
CCN(CC)C(=O)c1cc2c(=O)n3cccc(C)c3nc2s1 | n | n | x | n | n | x | x
CCOCCCn1c(-c2ccc(Cl)cc2)n[nH]c1=S | n | n | n | 22 | n | n | n
COc1ccc(NS(=O)(=O)c2cc(N)ccc2N2CCCC2)cc1 | n | n | n | 21 | n | n | n
Cc1ccc(S(=O)(=O)NCC[C@H]2CC[C@@H](NC(=O)Nc3cccc(F)c3)[C@H](CO)O2)cc1 | x | n | x | x | x | x | x
SMILES | NadD inh | ARNT-TACC3 inh | Neddylation inh | HGIII-sPLA2 inh | DAGLB inh | sPLA2 confirm | 535nm interf | others
CC(C)NC(=O)c1cc(-c2ccc(Br)cc2)on1 | n | n | n | n | n | x | x
CS(=O)(=O)N1CCCC(C(=O)NCc2ccco2)C1 (configuration not stated) | n | n | n | 19.6 | n | n | n
COC(=O)c1ccc(C(=O)OC)c(NC(=O)Oc2ccccc2)c1 | n | n | n | n | n | x | x
C[C@H](CO)N1C[C@H](C)[C@H](CN(C)C(=O)NC2CCCCC2)OCCCC[C@H](C)Oc2ccc(NS(=O)(=O)c3ccccc3)cc2C1=O | x | n | x | x | x | x | x
CCC(=O)N[C@@H]1C=C[C@@H](CC(=O)NCCN2CCCCC2)O[C@H]1CO | x | n | x | x | x | x | x
CCCCCOc1ccc(CSC(=N)N)cc1[N+](=O)[O-] | n | n | n | 44.5 | n | 29.6 | n | 535nm interf DR=n
COC(=O)[C@]12C[C@H](CC(=O)N3CCOCC3)C(=O)N(Cc3ccc(Cl)cc3Cl)C1=C[C@H](C1CCCC1)O[C@@H]2C | x | x | x | 77.0 | x | n | n
Cn1c(-c2cc3c(C(F)(F)F)nn(C)c3s2)n[nH]c1=S | n | n | x | n | n | x | x
O=C1c2ccccc2C(=O)c2c1ccc1c(=O)n(-c3ccccc3)[nH]c21 | n | n | n | 26 | n | 20 | n
O=C(CN1C(=O)S/C(=C\c2ccccc2)C1=O)NNC(=O)c1ccccc1O | n | n | n | 23 | n | n | n
O=C(NCC[C@H]1CC[C@@H](NC(=O)c2ccccc2F)[C@@H](CO)O1)c1ccc2c(c1)OCO2 | x | n | x | x | x | x | x
C[C@H](CO)N1C[C@H](C)[C@H](CN(C)Cc2ccc(Cl)c(Cl)c2)Oc2ccc(NC(=O)NC3CCCCC3)cc2C1=O | x | n | x | x | x | x | x
CC(C)CN(C(=O)COC(=O)CCc1nc2ccccc2s1)c1c(N)n(Cc2ccccc2)c(=O)[nH]c1=O | n | n | n | 19.5 | n | n | n
COc1ccc(/C=C2\SC(=O)N(CC(=O)NNC(=O)c3ccccc3O)C2=O)cc1OC | n | n | n | 21 | n | n | n
CC(Sc1ccc(Cl)cc1)C(=O)NNC(=O)c1ccccc1O (configuration not stated) | n | n | n | 23 | n | n | n
C[C@@H]1CN([C@@H](C)CO)C(=O)Cc2cc(NC(=O)Nc3ccc4c(c3)OCO4)ccc2O[C@H]1CN(C)C(=O)Nc1ccccc1 | x | n | x | x | x | x | x
COCc1c(C(=O)N/N=C/c2c[nH]c3ccccc23)nnn1-c1nonc1N | n | n | n | n | n | x | x
Cc1cc(NC(=O)C(C)C)ncc1NC(=O)c1ccco1 | n | n | n | 20.0 | n | n | n
O=C(CN1c2ccccc2Sc2ccccc21)N/N=C/c1ccc(Cl)cc1Cl | n | n | n | n | n | x | x
